ChEMBL document CHEMBL1157539, “Thousands of chemical starting points for antimalarial lead identification” (Nature, 2010)

test system: Plasmodium falciparum; assay: GSK_TCMDC: Inhibition of Plasmodium falciparum 3D7 in whole red blood cells, using parasite LDH activity as an index of growth. Test compounds present at 2uM; type: functional

| SMILES | Inhibition |
| --- | --- |
| O=C(NC1CCN(c2ccnc3cc(Cl)ccc23)C1)c1ccc(F)cc1.O=C(O)C(F)(F)F (centres undefined) | 94% |
| Cc1cccc(C(=O)N2CCN(Cc3cccc(NC(=O)c4cccs4)c3)CC2)c1.O=C(O)C(F)(F)F | 95% |
| N#Cc1cncc(-c2nc3c(N4CCN(c5cnccn5)CC4)cccc3n2CCNCc2ccccc2)c1.O=C(O)C(F)(F)F | 99% |
| CCCN1CCN(CC(O)CNC(=O)Nc2ccc(Br)cc2)CC1.O=C(O)C(F)(F)F (centres undefined) | 100% |
| CCOc1cc(O)c(-c2nc(N)ncc2-c2ccc3c(c2)OCCO3)cc1CC | 99% |
| CCCCCCCCOc1c(OCC)cc(Cc2cnc(N)nc2N)cc1OCC | 80% |
| CS(=O)(=O)c1ccc(CCNCc2ccc(-c3ccc(CN(C(=O)c4ccco4)C4CCN(Cc5ccccc5)CC4)cc3)nc2)cc1.O=C(O)C(F)(F)F | 85% |
| CN(C)c1ccnc2ccc(NC(=O)Nc3ccnc4ccccc34)cc12 | 100% |
| COc1ccc(Cl)cc1C(=O)Nc1ccc(-c2nc3ccccc3[nH]2)cc1 | 92% |
| O=C(N[C@H]1CCN(Cc2ccc(OCCCN3CCCCC3)cc2)C1)c1ccc(Cl)c(Cl)c1 | 100% |
| COc1ccc2nc(-c3cc(-c4ccc(NC(C)=O)cc4)cnc3N)[nH]c2c1 | 93% |
| COc1c(C2=CCN(CCCCNC(=O)c3ccc(-c4ccc(C#N)cc4)cc3)CC2)ccc2c1CCCC2 | 94% |
| Cn1c(NC(=O)C2CCC(CNC(=O)c3ccc(O)c(-c4cccc([N+](=O)[O-])c4)c3)CC2)nc2ccccc21 (centres undefined) | 95% |
| Cl.O=S(=O)(c1ccc(OCc2ccc(Cl)cc2)cc1)c1cc2c(cc1O)CCN(C1CCC1)CC2 | 99% |
| COC(=O)c1cccc(CNCc2cccc(-c3cccc(-c4nc5ccccc5[nH]4)c3)c2)c1.O=C(O)C(F)(F)F | 95% |
| Cc1cc2nc(-c3ccc(OCC(=O)NCc4cccc(C(F)(F)F)c4)cc3)[nH]c2cc1C | 94% |
| CC(C)CCN1CCC(Oc2cccc(NC(=O)c3ccc(C(F)(F)F)cc3)c2)CC1.O=C(O)C(F)(F)F | 98% |

| SMILES | Inhibition |
| --- | --- |
| CCN1CCC(N(Cc2ccc(-c3ccc(C(F)(F)F)cc3)cc2)C(=O)Cn2c(CCc3cccc(F)c3F)cc(=O)c3c2CCC3)CC1.O=C(O)C(O)C(O)C(=O)O | 89% |
| Br.CCOc1ccc(CCCON2C(=N)N=C(N)NC2(C)C)cc1 | 93% |
| CC1(C)CNCc2cc(NC(=O)/C=C/c3ccc(Cl)cc3)ccc21.Cl | 82% |
| O=C(O)C(F)(F)F.O=S(=O)(NCCN1CCCC1)c1ccc(-c2cccc(CNCc3ccsc3)c2)s1 | 90% |
| CN1CCN(CCCN(Cc2csc(-c3ccc(CNCc4ccccc4)cc3)n2)S(=O)(=O)c2ccccc2Cl)CC1.O=C(O)C(F)(F)F | 93% |
| O=C(NCc1ccc(Cl)cc1)c1ccc(CN2CCCN(CC3CCCCC3)CC2)cc1.O=C(O)C(F)(F)F | 84% |
| COc1ccc2nc(NC(N)=NC(=O)Nc3ccccc3)nc(C)c2c1 | 90% |
| Cc1cccc2nc(-c3ccc(-c4ccc(CN5CCCCC5CO)cc4)cc3)[nH]c12.O=C(O)C(F)(F)F (centres undefined) | 100% |
| O=C(NCCCCN1CCC(c2c[nH]c3ccccc23)CC1)c1ccc(-c2ccc(C(F)(F)F)cc2)cc1 | 98% |
| N#Cc1cccc(NC(=O)Nc2cccc(-c3cccc(-c4nc5cc(F)ccc5[nH]4)c3)c2)c1 | 100% |
| COc1c(C2CCN(CCCCNC(=O)c3cc(-c4ccc(C#N)cc4)n[nH]3)CC2)ccc2c1CCCC2 | 86% |
| O=C(/C=C/c1ccc(Cl)c(Cl)c1)NCCCCCN1CCC(CCNC(=O)c2snnc2-c2ccccc2)CC1 | 89% |
| COc1ccc(Nc2nc(N/N=C/c3ccc(O)cc3)nc(Nc3ccc([N+](=O)[O-])cc3)n2)cc1 | 93% |
| Cc1c(C(=O)Nc2cc(Sc3ccc(F)cc3)cc([N+](=O)[O-])c2)sc2ncn(Cc3cccc(F)c3)c(=O)c12 | 100% |
| CCCN(CC)CCOC(=O)c1ccccc1 | 99% |
| CC(C)C[C@H](NC(=O)c1cc2ccccc2s1)C(=O)N[C@H]1CCN(Cc2ccc(I)c(OCCN3CCCC3)c2)C1.O=C(O)C(F)(F)F | 92% |
| O=C(Cc1cccc(Cl)c1)Nc1cccc(-c2c[nH]c3nc(Nc4cccc(OCc5ccccc5)c4)ncc23)c1.O=C(O)C(F)(F)F | 100% |
